Data: PubChem BioAssay
Unmarked numbers belong to inactive results. The source made the active and inactive calls. The rule behind the calls is not given here.

Biological target: L-lactate dehydrogenase (Plasmodium falciparum (isolate CDC / Honduras)) (UniProt Q27743)
Test: PfLDH activity inhibition – cell lysate, 3D7 strain, counter-screen for P. falciparum growth inhibition project (AID 2304);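 note: 0% = vehicle and 100% = reference inhibitor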
Conditions: P. falciparum 3D7 crude extract, LDH APAD/NBT absorbance; at 2 µM; stronger effect = higher value

Sequence of L-lactate dehydrogenase (Plasmodium falciparum (isolate CDC / Honduras)) (Q27743 whole entry, looked up): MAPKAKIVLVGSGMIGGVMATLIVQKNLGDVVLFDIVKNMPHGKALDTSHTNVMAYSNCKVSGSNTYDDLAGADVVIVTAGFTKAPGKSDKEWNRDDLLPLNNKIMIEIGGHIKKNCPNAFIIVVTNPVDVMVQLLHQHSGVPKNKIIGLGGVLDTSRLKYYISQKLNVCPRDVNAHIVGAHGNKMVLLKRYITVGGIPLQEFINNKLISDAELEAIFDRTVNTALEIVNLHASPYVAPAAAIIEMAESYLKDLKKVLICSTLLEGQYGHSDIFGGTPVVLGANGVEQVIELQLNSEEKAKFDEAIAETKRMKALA

| SMILES | inhibition |
| --- | --- |
| O=c1cc(NCCCNCc2ccccc2-c2ccccc2)[nH]c2ccccc12 | -1% |
| Cc1cc(OCC2CCCO2)c2cc(NC(=O)C(=O)Nc3ccc4nc(C)cc(OCC5CCCO5)c4c3)ccc2n1 (stereo not given) | -4% |
| COc1cncc(/C=C/c2cncc(C(=O)NCCc3ccc(Cl)cc3Cl)c2)c1 | -9% |
| NC1=NC2(CCCC2)N(c2ccc(Cl)cc2)C(N)=N1 | -6% |
| CN1CCN(c2ccnc3ccc(NC(=O)Cc4ccc(-c5ccncc5)c5ccccc45)cc23)CC1 | 3% |
| CN1CCN(c2ccc(CNc3ccc4ncc(-c5cccc(OC(F)(F)F)c5)n4n3)cc2)CC1 | 3% |
| O=[N+]([O-])c1cccc(CNCC2CCN(CC3CCCCC3)CC2)c1 | 2% |
| CCNC(=O)c1cc(S(=O)(=O)N2CCN(c3ccccn3)CC2)cs1 | 1% |
| CN(C)CCNC(=O)[C@H](Cc1ccccc1)NC(=O)c1ccc(O)c(-c2ccc(Cl)c(Cl)c2)c1 | -6% |
| Cc1noc(C)c1-c1cccc(C(=O)NC2CCN(CCNC(=O)C(c3ccccc3)c3ccccc3)CC2)c1 | 5% |
| Cc1c(NCCCNCc2cc(Cl)cc(Cl)c2Cl)[nH]c2ccccc2c1=O | -2% |
| CCOC(=O)C(Oc1ccc2ccccc2c1)C(=O)OCC | -4% |
| CC(C)CN1C(=O)c2ccc(C(=O)Nc3nccs3)cc2C1=O | 1% |
| CC(C)c1cccc(OCC2CCN(c3ncc(C(=O)Nc4ccccc4)cc3Cl)CC2)c1 | -2% |
| O=C(NCc1ccc(Cl)cc1)c1ccc(C(=O)NCC2CCCN2CC2CCCCC2)cc1 (stereo not given) | -11% |
| COc1ccc(NC(=O)N2CCCN(CCCCCNC(=O)/C=C/c3ccc(Cl)cc3)CC2)cc1Cl | 1% |
| CC(C)CNCc1cccc(-c2cccc(CN(CCCN3CCN(C)CC3)C(=O)NC3CCCCC3)c2)c1 | 0% |
| COc1cc(CCN(C)Cc2ccc(OC)c(OC)c2)ccc1NC(=O)c1cccc2c(=O)c3cccc(F)c3[nH]c12 | 0% |
| COC(=O)c1ccc2nc(-c3ccc(/C=C/C(=O)NC4CCN(Cc5ccccc5)CC4)cc3)[nH]c2c1 | -5% |
| O=C(OCc1ccccc1)N1CCc2c([nH]c3ccccc23)C1CCC(F)(F)F (stereo not given) | 3% |

| SMILES | inhibition |
| --- | --- |
| CN(C)CCNCc1ccc(-c2ccc3c(Nc4ccc(F)cc4Cl)ccnc3c2)o1 | -9% |
| COc1cc(NC(=O)c2sc(-c3ccc(Cl)cc3)cc2NC(=O)c2cccc(N(C)C)c2)ccc1OCCN1CCCC1 | -3% |
| Cc1cc(NCCC(=O)Nc2ccccc2)nc(NCCc2cccs2)n1 | 0% |
| Cc1nccn1Cc1cc(C(C)(C)C)c(O)c(C(C)(C)C)c1 | -5% |
| CCc1cc2c(=O)c(-c3nc(C)cs3)c([C@H](N)Cc3ccc(O)cc3)oc2cc1O | 1% |
| CNCCNc1nccc(N2CCc3ncnc(Nc4ccc(OCc5cccc(F)c5)c(Cl)c4)c3C2)n1 | -4% |
| Cc1[nH]c(C)c(-c2ccc(-c3ccc(C(F)(F)F)cc3C(F)(F)F)nc2)c(=O)c1Br | 5% |
| CN(C)C1CCN(CC#Cc2cc3ncnc(Nc4ccc(OCc5cccc(F)c5)c(Cl)c4)c3s2)CC1 | -5% |
| CCCCCCCOc1ccc(NC(=O)Nc2ccc(Cn3ncc(N4CCCNCC4)c(Cl)c3=O)cc2)cc1 | 2% |
| c1ccc2c3c(ccc2c1)Sc1c(ccc2ccccc12)N3 | 0% |
| COc1ccc(CNCc2cccc(-c3cccc(-c4nc5ccccc5[nH]4)c3)c2)cc1 | 1% |
| COc1ccc(CNCCc2cccs2)cc1-c1cccc(S(=O)(=O)NCCN2CCCC2)c1 | -1% |
| N#Cc1cccc(Nc2ncc3c(-c4cccc(NC(=O)Cc5cccc(Cl)c5)c4)c[nH]c3n2)c1 | -2% |
| CN1CCN(CC2(Nc3nccc(NCc4ccc(Cl)cc4Cl)n3)CCCCC2)CC1 | 0% |
| O=S(=O)(c1c(Cl)cc(Cl)cc1Cl)N1CCCCC(c2ccc(C(F)(F)F)cc2)=N1 | -5% |
| CCC(C)(C)C1CCc2[nH]c3ccccc3c(=O)c2C1 (stereo not given) | -4% |
| Cc1cccc2[nH]c(-c3cccc(-c4ccc(CNCc5cccc(N)c5)cc4)c3)nc12 | -3% |
| Oc1ccccc1CCNC1CCc2ccccc2C1 (stereo not given) | 4% |
| Cn1cncc1-c1ccc2ncnc(Nc3ccc(OCc4ccccc4)cc3)c2c1 | 1% |
| CC(=O)Nc1cccc(C(=O)Nc2ccc(-c3cccc(-c4nc5ccc(C(F)(F)F)cc5[nH]4)c3)cc2)c1 | 2% |

Tested on: not listed separately
Test: inhibition of 3D7 malaria parasite growth – strain 3D7 (AID 2306);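 note: 0% = DMSO wells and 100% = chloroquine plus artemisinin control wells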
Conditions: P. falciparum 3D7 erythrocytic growth, LDH absorbance, 72 h; at 2 µM; stronger effect = higher value

| SMILES | growth inhibition |
| --- | --- |
| O=c1cc(NCCCNCc2ccccc2-c2ccccc2)[nH]c2ccccc12 | 88% (active) |
| Cc1cc(OCC2CCCO2)c2cc(NC(=O)C(=O)Nc3ccc4nc(C)cc(OCC5CCCO5)c4c3)ccc2n1 (stereo not given) | 96% (active) |
| COc1cncc(/C=C/c2cncc(C(=O)NCCc3ccc(Cl)cc3Cl)c2)c1 | 99% (active) |
| NC1=NC2(CCCC2)N(c2ccc(Cl)cc2)C(N)=N1 | 97% (active) |
| CN1CCN(c2ccnc3ccc(NC(=O)Cc4ccc(-c5ccncc5)c5ccccc45)cc23)CC1 | 103% (active) |
| CN1CCN(c2ccc(CNc3ccc4ncc(-c5cccc(OC(F)(F)F)c5)n4n3)cc2)CC1 | 89% (active) |
| O=[N+]([O-])c1cccc(CNCC2CCN(CC3CCCCC3)CC2)c1 | 90% (active) |
| CCNC(=O)c1cc(S(=O)(=O)N2CCN(c3ccccn3)CC2)cs1 | 97% (active) |
| CN(C)CCNC(=O)[C@H](Cc1ccccc1)NC(=O)c1ccc(O)c(-c2ccc(Cl)c(Cl)c2)c1 | 98% (active) |
| Cc1noc(C)c1-c1cccc(C(=O)NC2CCN(CCNC(=O)C(c3ccccc3)c3ccccc3)CC2)c1 | 85% (active) |
| Cc1c(NCCCNCc2cc(Cl)cc(Cl)c2Cl)[nH]c2ccccc2c1=O | 101% (active) |
| CCOC(=O)C(Oc1ccc2ccccc2c1)C(=O)OCC | 98% (active) |
| CC(C)CN1C(=O)c2ccc(C(=O)Nc3nccs3)cc2C1=O | 89% (active) |
| CC(C)c1cccc(OCC2CCN(c3ncc(C(=O)Nc4ccccc4)cc3Cl)CC2)c1 | 89% (active) |
| O=C(NCc1ccc(Cl)cc1)c1ccc(C(=O)NCC2CCCN2CC2CCCCC2)cc1 (stereo not given) | 97% (active) |
| COc1ccc(NC(=O)N2CCCN(CCCCCNC(=O)/C=C/c3ccc(Cl)cc3)CC2)cc1Cl | 97% (active) |
| CC(C)CNCc1cccc(-c2cccc(CN(CCCN3CCN(C)CC3)C(=O)NC3CCCCC3)c2)c1 | 100% (active) |
| COc1cc(CCN(C)Cc2ccc(OC)c(OC)c2)ccc1NC(=O)c1cccc2c(=O)c3cccc(F)c3[nH]c12 | 102% (active) |
| COC(=O)c1ccc2nc(-c3ccc(/C=C/C(=O)NC4CCN(Cc5ccccc5)CC4)cc3)[nH]c2c1 | 100% (active) |
| O=C(OCc1ccccc1)N1CCc2c([nH]c3ccccc23)C1CCC(F)(F)F (stereo not given) | 94% (active) |

| SMILES | growth inhibition |
| --- | --- |
| CN(C)CCNCc1ccc(-c2ccc3c(Nc4ccc(F)cc4Cl)ccnc3c2)o1 | 100% (active) |
| COc1cc(NC(=O)c2sc(-c3ccc(Cl)cc3)cc2NC(=O)c2cccc(N(C)C)c2)ccc1OCCN1CCCC1 | 99% (active) |
| Cc1cc(NCCC(=O)Nc2ccccc2)nc(NCCc2cccs2)n1 | 99% (active) |
| Cc1nccn1Cc1cc(C(C)(C)C)c(O)c(C(C)(C)C)c1 | 99% (active) |
| CCc1cc2c(=O)c(-c3nc(C)cs3)c([C@H](N)Cc3ccc(O)cc3)oc2cc1O | 101% (active) |
| CNCCNc1nccc(N2CCc3ncnc(Nc4ccc(OCc5cccc(F)c5)c(Cl)c4)c3C2)n1 | 100% (active) |
| Cc1[nH]c(C)c(-c2ccc(-c3ccc(C(F)(F)F)cc3C(F)(F)F)nc2)c(=O)c1Br | 97% (active) |
| CN(C)C1CCN(CC#Cc2cc3ncnc(Nc4ccc(OCc5cccc(F)c5)c(Cl)c4)c3s2)CC1 | 85% (active) |
| CCCCCCCOc1ccc(NC(=O)Nc2ccc(Cn3ncc(N4CCCNCC4)c(Cl)c3=O)cc2)cc1 | 87% (active) |
| c1ccc2c3c(ccc2c1)Sc1c(ccc2ccccc12)N3 | 92% (active) |
| COc1ccc(CNCc2cccc(-c3cccc(-c4nc5ccccc5[nH]4)c3)c2)cc1 | 102% (active) |
| COc1ccc(CNCCc2cccs2)cc1-c1cccc(S(=O)(=O)NCCN2CCCC2)c1 | 98% (active) |
| N#Cc1cccc(Nc2ncc3c(-c4cccc(NC(=O)Cc5cccc(Cl)c5)c4)c[nH]c3n2)c1 | 101% (active) |
| CN1CCN(CC2(Nc3nccc(NCc4ccc(Cl)cc4Cl)n3)CCCCC2)CC1 | 98% (active) |
| O=S(=O)(c1c(Cl)cc(Cl)cc1Cl)N1CCCCC(c2ccc(C(F)(F)F)cc2)=N1 | 98% (active) |
| CCC(C)(C)C1CCc2[nH]c3ccccc3c(=O)c2C1 (stereo not given) | 97% (active) |
| Cc1cccc2[nH]c(-c3cccc(-c4ccc(CNCc5cccc(N)c5)cc4)c3)nc12 | 101% (active) |
| Oc1ccccc1CCNC1CCc2ccccc2C1 (stereo not given) | 96% (active) |
| Cn1cncc1-c1ccc2ncnc(Nc3ccc(OCc4ccccc4)cc3)c2c1 | 101% (active) |
| CC(=O)Nc1cccc(C(=O)Nc2ccc(-c3cccc(-c4nc5ccc(C(F)(F)F)cc5[nH]4)c3)cc2)c1 | 101% (active) |
